Experimental data as given in PubChem BioAssay.
The source made the active and inactive calls. Unless noted, the rule behind the calls is not given here.

What was measured:
[1] = compound effects on lung adenocarcinoma cell viability – A549, calcein-AM fluorescence, 48 h, basal, profiling panel (AID 1162); conditions: higher = more signal; note: test concentration not given here
[2] = compound effects on differentiated 3T3-L1 adipocyte viability – cell-based, 3T3-L1 adipocytes, calcein-AM fluorescence, 48 h, basal, profiling panel (AID 1163); conditions: 3T3-L1 adipocytes viability, higher = more signal; note: test concentration not given here
[3] = compound effects on hepatocellular carcinoma cell viability – HepG2, calcein-AM fluorescence, 48 h, basal, profiling panel (AID 1164); conditions: higher = more signal; note: test concentration not given here
[4] = compound effects on multiple myeloma cell viability – MM1S, calcein-AM fluorescence, 48 h, basal, profiling panel (AID 1165); conditions: higher = more signal; note: test concentration not given here
[5] = calcein-AM signal in unstimulated myeloma cells – cell-based, calcein-AM fluorescence, 48 h, PK04 Diversity Set, profiling panel (AID 1166); conditions: RPMI8226 myeloma viability, higher = more signal;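 note: cells grown under basal conditions without added stimulus; test concentration not given here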
[6] = JC-1 mitochondrial signal, unstimulated HepG2 cells – cell-based, JC-1 fluorescence, 24 h, 100 nL compound, profiling panel (AID 1167); conditions: HepG2 mitochondrial potential, higher = more signal; note: test concentration not given here
[7] = JC-1 mitochondrial signal, unstimulated adipocytes – cell-based, JC-1 fluorescence, 3T3-L1 adipocytes, 24 h, 100 nL compound, profiling panel (AID 1168); conditions: JC-1 mitochondrial fluorescence, higher = more signal, called active from +8 up or from −8 down; note: test concentration not given here
[8] = JC-1 mitochondrial signal, unstimulated myeloma cells – cell-based, JC-1 fluorescence, RPMI8226, 24 h, 100 nL compound, profiling panel (AID 1169); conditions: JC-1 mitochondrial potential fluorescence, higher = more signal; note: test concentration not given here
[9] = JC-1 mitochondrial signal, unstimulated MM1S myeloma – cell-based, JC-1 fluorescence, 24 h, 100 nL compound, profiling panel (AID 1170); conditions: MM1S mitochondrial potential, higher = more signal; note: test concentration not given here
[10] = resazurin metabolic signal in A549 cells – cell-based, resazurin fluorescence, 24 h, PK04 Diversity Set, profiling panel (AID 1171); conditions: A549 viability, higher = more signal, called active from +8 up or from −8 down; note: test concentration not given here
[11] = resazurin metabolic signal in HepG2 cells – cell-based, resazurin fluorescence, 24 h, PK04 Diversity Set, profiling panel (AID 1172); conditions: HepG2 viability, higher = more signal; note: test concentration not given here
[12] = budding yeast growth changes without added modifier – OD600, strain BY4716, 24 h, basal condition, primary screen (AID 1173); conditions: S. cerevisiae BY4716 growth, OD600, 24 h; higher = more signal, called active from +8 up or from −8 down
[13] = viability profiling in MM1S myeloma cells – cell-based, resazurin fluorescence, basal, 24 h, PK04 Diversity Set, profiling panel (AID 1174); conditions: higher = more signal, called active from +8 up or from −8 down; note: test concentration not given here
[14] = molecular target: Dihydroorotate dehydrogenase (quinone), mitochondrial (Plasmodium falciparum (isolate 3D7)) (UniProt Q08210); test: inhibition of P. falciparum DHODH – biochemical, C-terminal His tag, absorbance 600 nm, primary screen (AID 1175); conditions: PfDHODH enzyme, DCIP absorbance 600 nm; higher = more signal, called active from +8 up or from −8 down;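 note: recombinant parasite enzyme with a five histidine tag at its C terminus; test concentration not given here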
[15] = inhibition of PAO1 biofilm formation – strain PAO1, LB-PBS medium, absorbance 600 nm, primary screen (AID 1176); note: test concentration not given here; conditions: P. aeruginosa PAO1 growth/biofilm, A600, 12 h; higher = more signal
[16] = growth modulation of vineyard yeast isolate – strain RM11-1a, OD600, basal, 24 h, primary screen (AID 1177);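 note: cultures grown under basal conditions with no added stressor; test concentration not given here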; conditions: S. cerevisiae RM11-1a growth, OD600, 24 h; higher = more signal, called active from +8 up or from −8 down
[17] = growth of efflux-deficient E. coli DRC39 – strain DRC39, OD650, 24 h, E. coli filamentation inducers, primary screen (AID 1178);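 note: growth measured as culture turbidity by optical density at 650 nm; test concentration not given here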; conditions: E. coli DRC39 acrAB, higher = more signal, called active from +8 up or from −8 down
[18] = growth of efflux-deficient E. coli DRC39 – strain DRC39, OD650, 48 h, E. coli filamentation inducers, primary screen (AID 1179);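 note: screen aims at cell division blockers that make cells filament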; conditions: E. coli DRC39 delta-acrAB growth, higher = more signal, called active from +8 up or from −8 down
[19] = viability profiling in RPMI8226 myeloma cells – cell-based, resazurin fluorescence, basal, 24 h, PK04 Diversity Set, profiling panel (AID 1180); conditions: higher = more signal;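 note: RPMI8826 multiple myeloma cell line at 5000 cells per well; test concentration not given here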
[20] = molecular target: E3 ubiquitin-protein ligase XIAP (Homo sapiens) (UniProt P98170); test: small molecules binding XIAP protein – biophysical, small-molecule microarray, fluorescence 635 nm, primary screen (AID 1181); conditions: higher = more signal;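 note: score merges 667 nm emission and signal to noise over triplicate slides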
Sequence of E3 ubiquitin-protein ligase XIAP (Homo sapiens) (P98170 whole entry, looked up): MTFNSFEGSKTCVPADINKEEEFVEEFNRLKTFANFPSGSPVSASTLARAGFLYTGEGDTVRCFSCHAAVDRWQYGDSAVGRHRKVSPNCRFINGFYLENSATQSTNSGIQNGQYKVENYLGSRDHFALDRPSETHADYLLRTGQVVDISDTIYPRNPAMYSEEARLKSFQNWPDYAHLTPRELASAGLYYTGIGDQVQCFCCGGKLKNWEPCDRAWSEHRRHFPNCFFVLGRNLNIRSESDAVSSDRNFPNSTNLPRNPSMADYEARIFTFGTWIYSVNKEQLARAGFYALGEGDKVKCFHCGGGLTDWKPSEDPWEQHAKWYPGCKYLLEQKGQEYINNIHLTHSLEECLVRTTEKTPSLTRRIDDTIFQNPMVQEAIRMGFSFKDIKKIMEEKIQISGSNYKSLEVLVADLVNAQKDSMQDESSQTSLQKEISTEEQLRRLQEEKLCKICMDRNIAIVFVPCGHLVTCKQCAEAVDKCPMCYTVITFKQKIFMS

Sequence of Dihydroorotate dehydrogenase (quinone), mitochondrial (Plasmodium falciparum (isolate 3D7)) (Q08210 whole entry, looked up): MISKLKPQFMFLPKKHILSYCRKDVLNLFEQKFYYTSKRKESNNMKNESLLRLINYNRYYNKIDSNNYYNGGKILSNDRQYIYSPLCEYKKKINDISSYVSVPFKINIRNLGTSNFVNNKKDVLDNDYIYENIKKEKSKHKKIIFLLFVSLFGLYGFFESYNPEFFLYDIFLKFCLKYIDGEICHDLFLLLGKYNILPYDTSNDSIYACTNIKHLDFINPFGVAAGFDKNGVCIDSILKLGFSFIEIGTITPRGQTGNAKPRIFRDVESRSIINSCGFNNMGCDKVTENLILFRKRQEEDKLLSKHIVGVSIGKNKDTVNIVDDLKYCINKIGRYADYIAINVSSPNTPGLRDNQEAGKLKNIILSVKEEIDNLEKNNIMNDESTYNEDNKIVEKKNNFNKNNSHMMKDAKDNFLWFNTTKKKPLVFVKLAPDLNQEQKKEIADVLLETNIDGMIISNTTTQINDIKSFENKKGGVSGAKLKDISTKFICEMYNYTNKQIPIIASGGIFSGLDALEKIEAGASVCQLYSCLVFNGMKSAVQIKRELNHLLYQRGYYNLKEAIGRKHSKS

Structure (SMILES) | z-score [1] | z-score [2] | z-score [3] | z-score [4] | z-score [5] | z-score [6] | z-score [7] | z-score [8] | z-score [9] | z-score [10] | z-score [11] | z-score [12] | z-score [13] | composite z-score [14] | z-score [15] | z-score [16] | z-score [17] | z-score [18] | z-score [19] | composite z-score [20]
C=CCOC(=O)[C@H]1[C@@H]2C(=O)O[C@@H](c3ccccc3)[C@@H](c3ccccc3)N2[C@@H](c2ccc(OCCOC(=O)[C@H]3C[C@H]4C(=O)N[C@@H](CC(C)C)C(=O)N4[C@H]3c3cccc(OCCO)c3)cc2)[C@]12C(=O)Nc1ccc(I)cc12 | -0.681 | 0.329 | 0.281 | -1.15 | -0.0034 | 1.69 | 0.681 (inactive) | -0.762 | -0.7 | -0.0975 (inactive) | -0.054 | 1.9 (inactive) | -0.414 (inactive) | 0.124 (inactive) | 2.9 (inactive) | 0.447 (inactive) | -0.0744 (inactive) | -0.62 (inactive) | -0.385 | -0.0174
O=C1OCCC/C=C\[C@H]2OC34C=CCN(CCN5CCOCC5)C(=O)[C@H]3N(CCCCCCO)C(=O)[C@@H]4C12 (stereo not given in full) | 0.26 | 1.3 | 1.18 | 1.54 | 0.279 | 0.538 | 0.587 (inactive) | 0.0622 | -0.955 | -0.168 (inactive) | 0.287 | -0.549 (inactive) | 0.828 (inactive) | -1.38 (inactive) | 0.0251 (inactive) | -1.06 (inactive) | 0.251 (inactive) | 0.547 (inactive) | 0.56 | 0.122
Cc1cc(C)c(C(O)C2C=CC3C(=O)NC(=O)C3N2Nc2ccc(Cl)cc2Cl)c(C)c1 (stereo not given) | -2.15 | -0.22 | -1.68 | -3.52 | -3.03 | -2.65 | -0.143 (inactive) | -1.02 | -0.44 | -1.59 (inactive) | -2.05 | -3.83 (inactive) | -1.94 (inactive) | -0.0825 (inactive) | 1.62 (inactive) | 0.737 (inactive) | -0.731 (inactive) | -1.17 (inactive) | -1.81 | 0.0251
C[N+](C)(C)CCCC[C@@H]1NC(=O)[C@H]2C[C@@H](C(=O)NCCCCCCN)[C@@H](c3ccc(O)cc3)N2C1=O | 0.811 | 0.629 | 0.38 | -1.39 | 0.135 | 1.28 | 0.367 (inactive) | -0.0466 | 0.596 | 0.169 (inactive) | -0.132 | 0.252 (inactive) | 0.99 (inactive) | 0.302 (inactive) | -0.515 (inactive) | 1.18 (inactive) | -0.231 (inactive) | -0.185 (inactive) | 0.976 | -0.0286
CCOC(=O)C[C@H]1[C@H](OC(=O)Cc2ccc3c(c2)OCO3)[C@@H](NC(=O)CC(C)C)c2cc(OCCCO)ccc2N1C(=O)Cc1ccc(OC)cc1 | 0.777 | 0.413 | 1.63 | -0.322 | 0.791 | 3.73 | 0.31 (inactive) | 0.139 | -0.19 | -0.581 (inactive) | -0.334 | -0.252 (inactive) | -0.0151 (inactive) | -1.26 (inactive) | 0.101 (inactive) | -1.73 (inactive) | 0.287 (inactive) | 0.629 (inactive) | 0.2 | -0.0622
CCOC(=O)C[C@H]1[C@H](OC(=O)Cc2ccc3c(c2)OCO3)[C@@H](NC(=O)Cc2ccc(OC)cc2)c2cc(OCCCO)ccc2N1C(=O)c1ccc2ccccc2n1 | 2.47 | 0.189 | 1.37 | 0.631 | -0.577 | 1.84 | 0.929 (inactive) | 0.628 | 0.819 | -0.23 (inactive) | -0.337 | -1.12 (inactive) | 0.853 (inactive) | -0.689 (inactive) | 0.82 (inactive) | -2.18 (inactive) | 2.3 (inactive) | 2.12 (inactive) | 0.0153 | 0.0526
CC(C)C(=C=CC[C@H](O)c1cccc(OCCO)c1)C[C@H](O)c1cc(Cl)cc(Cl)c1O | -0.105 | -0.903 | 0.142 | -1.67 | 0.205 | 0.00345 | 0.375 (inactive) | -0.527 | -0.826 | 1.01 (inactive) | 0.84 | -4.38 (inactive) | 0.0849 (inactive) | -0.0151 (inactive) | 0.33 (inactive) | 0.233 (inactive) | 0.889 (inactive) | 0.709 (inactive) | 1.61 | -0.16
CC[C@H]1C2=C3C(CC[C@H]4C(OCc5ccc(F)cc5C(F)(F)F)OC[C@](C)([C@@H]34)N(C(=O)OC(C)(C)C)C2)C(COC)C1COC (stereo not given in full) | -0.266 | -0.851 | 0.309 | 0.0661 | -0.307 | 1.38 | -0.159 (inactive) | -0.182 | -1.53 | -0.515 (inactive) | -0.983 | 0.9 (inactive) | -1.31 (inactive) | -0.0058 (inactive) | -0.126 (inactive) | 0.628 (inactive) | -0.543 (inactive) | 0.0886 (inactive) | -0.932 | -0.0838
NC(=O)NCC#Cc1ccc2c(c1)[C@]1(C(=O)N2)[C@H](C(=O)NC[C@H](O)c2ccccc2)[C@H]2C(=O)O[C@H](c3ccccc3)[C@H](c3ccccc3)N2[C@@H]1c1ccc(OCCO)cc1 | -0.313 | 0.468 | 0.0249 | -0.254 | 1.25 | -2.05 | -0.183 (inactive) | -1.1 | -0.642 | 0.818 (inactive) | 0.815 | 1.5 (inactive) | 0.449 (inactive) | -1.11 (inactive) | 1.72 (inactive) | 2.91 (inactive) | 0.615 (inactive) | 0.541 (inactive) | 1.3 | 0.11
